Screen size: about 350,000 compounds; about 9,900 (2.8%) were called active. About 15% were inconclusive and are not listed. Many of the other results were omitted from the sample, so actives are more common in it than they were. A number with no mark means an inactive call. The call rests on the fitted dose curve; in most records, active means well fitted activation curve with a large enough effect; inconclusive means small, poorly fitted or top-dose-only effect; inactive means no such curve, though single readings can be large or run the other way.
Potency means the concentration at half of the fitted maximal effect.

A short description of the experiment: A quantitative high throughput screen for small molecules that induce DNA re-replication in MCF 10a normal breast cells. Further: nearly all actives have a fitted effect of over 50% in size. On activity, positive = re-replication: % of control where 0% means no effect. Conditions: MCF 10A DNA re-replication, Hoechst nuclear intensity, 48 h; series mostly up to 46.1 µM; activity, positive = re-replication: at the top concentration.
Take `CCN(CC(=O)Nc1c(F)cccc1F)C(=O)c1ccc(-c2ccc(C(C)=O)cc2)o1`: the “activity, positive = re-replication” value was 9.26%. For `COC1=CC(=O)OC(c2ccc(OC)cc2)C1` (centres undefined), the “activity, positive = re-replication” value is -48.5%.

`CCOC(=O)C1(Cc2cccc(OC)c2)CCN(C(C)CC(C)(C)O)CC1` (centres undefined): the “activity, positive = re-replication” value was 0.346%.

Take `COc1ccc(C(CNC(=O)c2cccc(S(=O)(=O)Nc3ccc(Br)cc3)c2)N(C)C)cc1` (centres undefined): the “activity, positive = re-replication” value was 0.244%. For the molecule `CSc1ncc(Sc2ccccc2)c(C(=O)O)n1`, the “activity, positive = re-replication” value was 0.656%.

`CC(C)[C@@H](C(=O)OCC(=O)c1ccc2c(c1)NC(=O)CO2)N1C(=O)c2ccccc2C1=O`: the “activity, positive = re-replication” value was 14.5%. Still for that read-out and setting: then `CCc1ccc2c(c1)C(c1ccc([N+](=O)[O-])cc1)=NNC(c1ccccc1)=N2`, with 1.73%; and `CC(C)(C)[C@H]1C=C(C(=O)NCc2ccccc2)O[C@@H](OCc2ccc(CO)cc2)C1`, with -23.1%.

For `COc1ccc(OCc2cn3c(C)cc(C)nc3n2)cc1`, the “activity, positive = re-replication” value was -2.68%.

On to `CCN(C(=O)COC(=O)c1ccccc1O)c1cccc2ccccc12`, for which the “activity, positive = re-replication” value was -2.15%. Take `CC1Sc2ccc(C(=O)NCc3ccccc3Cl)cc2NC1=O` (centres undefined): the “activity, positive = re-replication” value is -4.42%. On to `COc1ccc(CC(=O)N[C@@H]2c3cc(OC)c(OC)cc3C[C@H]2OCc2ccccc2)cc1`, for which the “activity, positive = re-replication” value was -30.6%. Consider `COc1ccc(NC(C)=O)cc1NC(=O)CN1CCN(C2c3ccccc3-c3ccccc32)CC1`, for which the Potency is 20.6 µM (active). On to `CCCCNC(=O)CCn1c(=S)[nH]c2cc3c(cc2c1=O)OCO3`, for which the “activity, positive = re-replication” value was 0.701%. In the case of `CCOC(=O)C1=C(C)NC(=O)NC1c1ccccc1` (centres undefined), the “activity, positive = re-replication” value was -2.24%.

As to `O=C(OCC(=O)N1CCN(c2ccccc2)CC1)c1ccc([N+](=O)[O-])s1`, the “activity, positive = re-replication” value is -0.635%. For the molecule `O=C(CSc1nc2ccccc2[nH]1)Nc1nc(-c2ccccc2)c(-c2ccccc2)o1`, the “activity, positive = re-replication” value was 0.359%.

In the case of `COc1cc2c(-c3ccc4c(c3)OCO4)c(-c3ccsc3)oc(=O)c2cc1OC`, the “activity, positive = re-replication” value is 24.8%.

As for `CCC1=Nc2cc(C(=O)NCCCN3CCOCC3)ccc2Sc2ccc(Br)cc21`, the “activity, positive = re-replication” value was 26.8%.

For the molecule `CCC1=C(C(=O)OC)C(c2cc(OC)ccc2OC)C(C#N)=C(N)O1` (centres undefined), the “activity, positive = re-replication” value was 5.44%. As to `COc1ccc(/C=N/NC(=O)c2cccc(C(F)(F)F)c2)cc1`, the “activity, positive = re-replication” value was -0.279%. Take `O=S(=O)([N-]c1nc2ccccc2nc1-[n+]1ccc(Cc2ccccc2)cc1)c1ccc(Br)s1`: the Potency was 9.2 µM (active).

Consider `COc1ccccc1C(=O)N(C1=NC(C)CS1)c1ccc(Cl)cc1` (centres undefined), for which the “activity, positive = re-replication” value was -0.302%.

`CCc1cccc(NC(=O)COC(=O)c2cc(=O)c3ccccc3o2)c1`: the “activity, positive = re-replication” value was -1.43%. For the molecule `Fc1ccc(N2N=C(c3cccs3)CC2c2ccco2)c(F)c1` (centres undefined), the Potency was 7.31 µM (active).

Regarding `Cc1ccccc1C(=O)NC(=S)Nc1ccc(N2CCN(C(=O)c3ccccc3)CC2)cc1`, the “activity, positive = re-replication” value is -7.1%.

With `Cc1c(C(C)CCCO)oc(=O)c2c1Oc1c(C)c(C(C)C[C@@H](C)O)oc(=O)c1C2` (some centres undefined), the “activity, positive = re-replication” value was -16.4%. Take `Cc1ccc(S(=O)(=O)NCCNC(C)c2ccc(Br)cc2)cc1` (centres undefined): the “activity, positive = re-replication” value is 18%.

As to `CCn1nc(C)c(/C=N/NC(=O)Cc2ccc(Cl)cc2)c1C`, the “activity, positive = re-replication” value was -0.496%. Take `COc1ccc2sc(-c3ccc(N(C)C)cc3)c(-c3ccc4cc[nH]c4c3)c2c1`: the Potency is 16.4 µM (active). For `Cc1cccc(NC(=S)NC(=O)c2ccc(Br)o2)c1`, the “activity, positive = re-replication” value is 19.9%.

Turning to `CCOC(=O)C(=Cc1ccccc1OC)C(=O)OCC`, the Potency is 14.6 µM (active). On to `COc1cc2c(cc1OC)CN(C(C)C(=O)Nc1cccc(S(=O)(=O)N3CCOCC3)c1)CC2` (centres undefined), for which the “activity, positive = re-replication” value is 1.81%. As for `CSc1nc(-c2ccccc2)nc(C(Cl)Cl)n1`, the Potency is 2.59 µM (active). As to `N#Cc1cccc(NC(=O)COC(=O)c2ccccc2C(=O)c2ccc(Cl)c([N+](=O)[O-])c2)c1`, the Potency was 2.91 µM (active). Consider `CNC(=O)c1ccc(NC(=O)c2cccc(C(F)(F)F)c2)cc1`, for which the “activity, positive = re-replication” value is -36.1%.

On to `Cc1ccccc1-n1c(C)cc(/C=C2\NC(=O)NC2=O)c1C`, for which the Potency was 25.9 µM (active). For `O=C(Nc1ccncc1)c1cc(-c2ccccn2)nc2ccc(Br)cc12`, the “activity, positive = re-replication” value is -3.49%. `COc1ccc(N/C=C(\C2OC(=O)c3ccccc32)[N+](=O)[O-])cc1` (centres undefined): the “activity, positive = re-replication” value was -46.4%. `COc1ccc(-c2csc3ncnc(N4CCN(S(=O)(=O)c5cccc(F)c5)CC4)c23)cc1`: the “activity, positive = re-replication” value was 12.9%. For `C=CC[C@@H](CC(=O)NCCO)C(=O)N[C@H](C)COC(=O)[C@@H](CC=C)CC(=O)OC(C)(C)C`, the “activity, positive = re-replication” value is -32.4%. On to `O=C(CN1CCc2ccccc2C1)Nc1cccc(S(=O)(=O)N2CCOCC2)c1`, for which the “activity, positive = re-replication” value is 0.481%. `CCOC(=O)N1CCN(C(=O)c2ccccc2N(Cc2ccccc2)S(=O)(=O)c2ccc(OC)cc2)CC1`: the Potency is 13 µM (active). As for `C=CCn1c(=S)[nH]c2nc3c(cc2c1=O)COC(C)(C)C3`, the “activity, positive = re-replication” value is 1.01%. For `CC1CCCCC1NC(=O)/C(C#N)=C/C=C/c1ccccc1[N+](=O)[O-]` (centres undefined), the Potency is 2.91 µM (active). Consider `CCOC(=O)c1ccccc1NS(=O)(=O)c1c(C)nc2sccn2c1=O`, for which the “activity, positive = re-replication” value was -0.74%. With `Cn1c(=O)c2c(ncn2CCc2ccccc2)n(C)c1=O`, the “activity, positive = re-replication” value is 0.307%. On to `Cc1nn(Cc2ccccc2)c(C)c1C(=O)NCCN1C(=O)S/C(=C\c2ccc(F)cc2)C1=O`, for which the “activity, positive = re-replication” value was 5.89%. For `O=C(CSc1ncnc2sccc12)N1CCN(C(=O)c2cccs2)CC1`, the “activity, positive = re-replication” value is 7.41%. Consider `NC(=O)C1=C[C@@H](c2ccc3c(c2)OCO3)C[C@@H](OCCCCO)O1`, for which the “activity, positive = re-replication” value was 4.84%. On to `CN(CC(=O)O)C(=O)c1ccccc1`, for which the “activity, positive = re-replication” value is 8.42%. For `COc1ccc(CCC(=O)Nc2ccc(Cl)c(S(=O)(=O)N3CCOCC3)c2)cc1OC`, the “activity, positive = re-replication” value is -1.15%. For `CCOC(=O)C(CO)NC(=O)C1(NC(C)=O)CCCC1` (centres undefined), the “activity, positive = re-replication” value was -0.0355%. Turning to `O=C(COC(=O)C1CCCO1)Nc1nc(-c2ccc(F)cc2)cs1` (centres undefined), the “activity, positive = re-replication” value is 3.1%.

(Values after PubChem BioAssay AID624296 (National Center for Advancing Translational Sciences (NCATS), 2012).)
